Test results reported in the antibiotic and cytotoxicity screens of Wong et al. (2023).
Screen size: about 39,000 compounds; about 3,300 (8.5%) were called active. What follows is part of a selection rich in actives, with near analogues and random picks from the rest.

System: HepG2
Assay: cytotoxicity call (relative viability < 0.9)
Conditions: 10 µM

| SMILES | cytotoxicity call |
| --- | --- |
| CCCNC(=O)N1C[C@H](O)COC[C@H]2O[C@H](CC(=O)NCCCN3CCOCC3)CC[C@@H]21 | active |
| COc1ccc(NC(=O)Nc2ccc3c(c2)C(=O)N([C@@H](C)CO)C[C@@H](C)[C@@H](CN(C)Cc2ccccc2)OCCCC[C@H](C)O3)cc1 | inactive |
| CC(C)(C)[S@@](=O)N1Cc2cc(C(=O)N3CCCCC3)nc(-c3cccc(-c4ccc(F)cc4)c3)c2[C@H]1CCO | inactive |
| CC(C)NC(=O)N(C)C[C@H]1Oc2ccc(NC(=O)C3CCCCC3)cc2CC(=O)N([C@@H](C)CO)C[C@H]1C | inactive |
| Cl.NCCCC(N)C(=O)O (centres undefined) | active |
| C[C@H]1CN([C@@H](C)CO)C(=O)c2cc(NC(=O)c3ccncc3)ccc2O[C@H]1CN(C)Cc1ccc(C(=O)O)cc1 | inactive |
| CN1C[C@@H]2CN(C(=O)[C@H]3CCOC3)C[C@H]2C1=O | inactive |
| C[C@@H]1CN([C@@H](C)CO)C(=O)c2cc(Br)cnc2O[C@@H]1CN(C)S(=O)(=O)c1ccccc1 | inactive |
| C[C@@H]1CN([C@H](C)CO)S(=O)(=O)c2ccc(C3=CCCCC3)cc2O[C@H]1CN(C)Cc1cncnc1 | inactive |
| CCS(=O)(=O)NCC[C@@H]1CC[C@@H](NC(=O)Cc2ccccn2)[C@@H](CO)O1 | inactive |
| COc1cc(-c2coc3cc(O[C@@H]4O[C@H](CO)[C@@H](O)[C@H](O)[C@H]4O)c(OC)c(O)c3c2=O)cc(O)c1OC | inactive |
| C[C@@H]1CN([C@@H](C)CO)C(=O)c2c(c3ccccc3n2C)-c2ccccc2CO[C@@H]1CN(C)C(=O)Nc1ccc(F)cc1 | inactive |
| COc1ccc(CN(C)C[C@H]2Oc3ccc(NC(=O)Nc4ccc(C(F)(F)F)cc4)cc3CC(=O)N([C@H](C)CO)C[C@H]2C)cc1 | active |
| O=C1c2ccccc2[C@@]2(Cc3ccccc3N(C3CC3)C2=O)[C@H](c2ccc(CO)cc2)N1Cc1ccccc1 | active |
| Cc1noc(C)c1NC(=O)N(C)C[C@@H]1OCCCC[C@@H](C)Oc2ccc(NC(=O)c3ccccc3)cc2C(=O)N([C@H](C)CO)C[C@H]1C | inactive |
| C[C@@H]1CCCCO[C@@H](CN(C)Cc2ccc(C(F)(F)F)cc2)[C@@H](C)CN([C@@H](C)CO)C(=O)c2cc(NS(=O)(=O)c3cn(C)cn3)ccc2O1 | inactive |
| COc1ccc2c(=O)cc(-c3ccccc3OC)oc2c1 | inactive |
| COc1ccc(CN(C)C[C@@H]2Oc3ccc(NC(=O)Nc4ccc(C(F)(F)F)cc4)cc3CC(=O)N([C@H](C)CO)C[C@@H]2C)cc1 | active |
| O=C(C[C@H]1CC[C@H]2[C@@H](COC[C@@H](O)CN2C(=O)c2ccc(F)cc2)O1)NCCCN1CCOCC1 | inactive |
| Cc1ccc(N2C(=O)C(=O)NC2=S)cc1 | inactive |

| SMILES | cytotoxicity call |
| --- | --- |
| C[C@@H]1CCCCO[C@@H](CN(C)C(=O)NC2CCCCC2)[C@@H](C)CN([C@@H](C)CO)C(=O)c2cc(NC(=O)Nc3ccc(F)cc3)ccc2O1 | inactive |
| C[C@@H]1O[C@@H](O[C@@H]2[C@@H](O)[C@H](C)O[C@@H](OC[C@H]3O[C@@H](Oc4c(-c5ccc(O)c(O)c5)oc5cc(O)cc(O)c5c4=O)[C@@H](O)[C@@H](O)[C@@H]3O)[C@@H]2O)[C@H](O)[C@H](O)[C@H]1O | inactive |
| CC1OC(OC2C(O)CC(OC3C(O)CC(OC4CCC5(C)C(CCC6C5CCC5(C)C(C7=CC(=O)OC7)CCC65O)C4)OC3C)OC2C)CC(O)C1O (centres undefined) | active |
| C=C1SC(Nc2c(C)cccc2C)=NC12CCCCC2 | active |
| C[C@H](CO)N1C[C@H](C)[C@H](CN(C)C(=O)C2CCOCC2)Oc2ncc(C#Cc3cccc(F)c3)cc2C1=O | inactive |
| COc1ccc(NC(=O)Nc2ccc3c(c2)C(=O)N([C@H](C)CO)C[C@H](C)[C@H](CN(C)S(=O)(=O)c2ccc(C)cc2)OCCCC[C@H](C)O3)cc1 | inactive |
| C[C@H]1CCCCO[C@@H](CN(C)S(=O)(=O)c2cccs2)[C@@H](C)CN([C@@H](C)CO)C(=O)c2cc(NC(=O)Nc3ccc(F)cc3)ccc2O1 | active |
| C[C@H]1CN([C@@H](C)CO)S(=O)(=O)c2ccc(C#Cc3ccccc3)cc2O[C@@H]1CN(C)C(=O)c1ccccn1 | inactive |
| COc1ccc(NC(=O)Nc2ccc3c(c2)C(=O)N([C@H](C)CO)C[C@@H](C)[C@@H](CN(C)C(=O)Cc2ccccc2)OCCCC[C@H](C)O3)cc1 | inactive |
| C[C@@H]1CCCCO[C@H](CN(C)S(=O)(=O)c2cccs2)[C@H](C)CN([C@H](C)CO)C(=O)c2cc(NC(=O)NC3CCCCC3)ccc2O1 | inactive |
| C[C@H](CO)N1C[C@H](C)[C@@H](CN(C)C(=O)CN(C)C)Oc2cc(C#C[C@@H](C)O)ccc2S1(=O)=O | inactive |
| C[C@@H]1CN([C@H](C)CO)C(=O)c2cc(NC(=O)NC3CCCCC3)ccc2O[C@@H](C)CCCCO[C@@H]1CN(C)C(=O)Nc1ccc(F)cc1 | inactive |
| Fc1cccc2c(Cl)ccnc12 | inactive |
| c1cnc2nccn2c1 | inactive |
| CNC(=O)Cn1c(=O)c2c(OC)ccnc2n(C)c1=O | inactive |
| C[C@@H](O)CN1CCN(S(=O)(=O)C2CC2)CC1 | inactive |
| COC(=O)CCCCCCC(=O)N/N=C/[C@H](O)[C@@H](O)[C@@H](O)[C@H](O)C(=O)O | inactive |
| COc1ccc(S(=O)(=O)Nc2ccc3c(c2)CC(=O)N([C@H](C)CO)C[C@H](C)[C@@H](CN(C)Cc2ccc(Cl)c(Cl)c2)O3)cc1 | inactive |
| C[C@@H]1CCCCO[C@@H](CN(C)C(=O)Nc2cccc3ccccc23)[C@@H](C)CN([C@@H](C)CO)C(=O)c2cc(NC(=O)NC3CCCCC3)ccc2O1 | inactive |
| COc1ccc2c3c([nH]c2c1)[C@H](CO)N(C[C@]13CN(Cc2ccccc2)C1)S(=O)(=O)c1cn(cn1)C | inactive |

| SMILES | cytotoxicity call |
| --- | --- |
| COc1ccc(NC(=O)N(C)C[C@@H]2Oc3ccc(NC(=O)Nc4cccc5ccccc45)cc3CC(=O)N([C@H](C)CO)C[C@H]2C)cc1 | inactive |
| C[C@@H]1CN([C@H](C)CO)C(=O)CCCn2cc(nn2)CO[C@@H]1CN(C)C(=O)CCCN(C)C | inactive |
| C[C@H]1CN([C@@H](C)CO)C(=O)Cc2cc(NC(=O)Nc3ccc4c(c3)OCO4)ccc2O[C@@H]1CN(C)C(=O)Nc1ccc(C(F)(F)F)cc1 | inactive |
| COc1ccc(CC(N)C(=O)NC2C(CO)OC(n3cnc4c(N(C)C)ncnc43)C2O)cc1.Cl.Cl (centres undefined) | active |
| O=C(c1ccccc1F)N1c2ccccc2Sc2ccccc21 | inactive |
| O=C(C[C@H]1CC[C@@H]2[C@H](COC[C@H](O)CN2S(=O)(=O)c2cccc(F)c2)O1)NCc1ccncn1 | inactive |
| CCCNC(=O)Nc1ccc2c(c1)OC[C@H](C)N(Cc1ccc(-c3ccccn3)cc1)C[C@@H](C)[C@@H](OC)CN(C)C2=O | inactive |
| C[C@@H]1CN([C@@H](C)CO)C(=O)Cc2cc(NC(=O)NC3CCCCC3)ccc2O[C@H]1CN(C)C(=O)Nc1cccc2ccccc12 | inactive |
| COc1ccc(C(=O)NCC#N)cc1 | inactive |
| COc1ccc(S(=O)(=O)Nc2ccc3c(c2)C(=O)N([C@H](C)CO)C[C@H](C)[C@@H](CN(C)Cc2ccc(-c4ccccc4)cc2)O3)cc1 | inactive |
| C[C@@H]1CN([C@@H](C)CO)C(=O)c2cccc(NC(=O)c3ccc(-c4nccs4)cc3)c2O[C@@H]1CN(C)Cc1ccc(-c2ccccc2)cc1 | active |
| O=C(O)c1ccc2ccccc2c1 | inactive |
| C[C@@H]1CN([C@@H](C)CO)C(=O)Cc2cc(NC(=O)Nc3ccc(F)cc3)ccc2O[C@H]1CN(C)CC1CCCCC1 | inactive |
| C[C@@H]1CN([C@H](C)CO)C(=O)c2cc(NC(=O)c3ccccc3)ccc2O[C@@H](C)CCCCO[C@@H]1CN(C)Cc1ccc(Cl)c(Cl)c1 | active |
| Oc1cc(O)cc(O)c1 | inactive |
| CCS(=O)(=O)Nc1ccc2c(c1)C(=O)N(C)[C@@H]1CC[C@H](CC(=O)NCc3ccccc3F)O[C@H]1CO2 | inactive |
| O=C(C[C@H]1CC=CC[C@H](NC(=O)OCC2c3ccccc3-c3ccccc32)C(=O)OCCNC1=O)NCCO | inactive |
| CN(C)CC#Cc1ccc([C@@H]2[C@@H](CO)N3C(=O)CN(C(=O)c4cccnc4)C[C@@H]23)cc1 | inactive |
| COCC#Cc1cnc2c(c1)C(=O)N([C@@H](C)CO)C[C@H](C)[C@@H](CN(C)S(=O)(=O)c1cn(C)cn1)O2 | active |
